In PubChem BioAssay AID1645870 (National Center for Advancing Translational Sciences (NCATS), 2021):
Screen size: about 59,000 compounds; about 1,500 (2.5%) were called active. Another 10% or so got no clear call; they are omitted. This is one part of a sample in which actives are shown more often than they occur. Values without a mark were called inactive. The call rests on the fitted dose curve; in most records, active means well fitted inhibition curve with a large enough effect; inconclusive means small, poorly fitted or top-dose-only effect; inactive means flat fitted curve, though single readings scatter.

Target: N-terminal Xaa-Pro-Lys N-methyltransferase 1 (Homo sapiens) (UniProt Q9BV86)
Assay: Primary qHTS for Inhibitors of N-terminal methyltransferase 1 (NTMT1): MTaseGlo Assay; further: nearly all actives have a fitted effect of over 65% in size;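 on activity change, negative = inhibition: plate controls were DMSO vehicle for no effect and no enzyme for full effect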
Conditions: NTMT1 MTase-Glo SAH luminescence, purified enzyme; series mostly up to 114 µM; activity change, negative = inhibition: at the top concentration
Source text: Assay Submitter (PI): Rong Huang Ph.D.
Purdue University, West Lafayette, IN 47907
The N-terminal methytransferase 1 is the first methyltransferase that methylates protein alpha-N-amines and plays an important role in regulating cell mitosis, chromatin interactions and DNA repair. It is observed to be over-expressed in various cancer patient tissues like malignant melanoma and colorectal cancer tissues. Knockdown of NTMT1 in cancer cells causes cell mitotic defects and enhances sensitivity to DNA damaging chemotherapeutics. […] These critical cellular processes in which NTMT1 is implicated, coupled with emerging links to cellular dysfunction, strengthen the inference that NTMT1 is a compelling novel anticancer target. Progress have been made in understanding the molecular properties of NTMT1 and the biological consequences of protein alpha-N-terminal methylation, but there are no specific small molecule probes available for NTMT1 to fully characterize its MTase activity. To address this unmet need, a panel of assay is created and established to enable quantitative high-throughput screening (qHTS) for novel, potent, and selective small molecule NTMT1 inhibitors. Two orthogonal qHTS that use different reagents (ThioGlo vs. MTaseGlo) are developed for primary robotic screening against the NCATS chemical library of more than 400,000 small molecules. Identified inhibitors are reacquired, validated, and further characterized.
MTaseGlo Assay is a luminescence screen that measure the activity of methyltransferases based on the reaction product S-adenosyl homocysteine (SAH). The substrate SAM is converted to SAH upon enzyme activation. MTase-Glo reagent and detection solution convert SAH to ATP and measure the light from the luciferase reaction.
Materials: NTMT1 enzyme, substrate SPKRIA, control peptide RCC1-6 is provided by the Huang laboratory.
SEQUENCE No. (e.g., 1, 2, 3, etc.); […] (e.g., Cells, Incubation, Reagent, etc.); VALUE; DESCRIPTION
1; Enzyme; 3 uL; Dispense enzyme mixture (final concentrations of 125 nM NTMT1 and 100 uM SAM) into Greiner 1536-well white / solid bottom assay plate (Greiner Bio One, Monroe, NC).
2; Compounds; 23 nL; Compounds and controls were transferred via a Kalypsys Pin Tool (Wako USA) equipped with a 1536-slotted pin array (Wako Automation, Richmond, VA)
3; Incubation; 15 min; Incubate at room temperature
4; Substrate; 1 uL; Dispense 1 uL of substrate at final concentration of 1 uM. Buffer solution was dispensed in control wells. The assay plate was covered with metal lids.
5; Incubation; 30 min; Incubate at room temperature, protected from lights.
6; Reagent; 1 uL; Dispensed 5x MTase-Glo detection reagent (R) into the assay plate. The plate was covered with metal lids.
7; Incubation; 30 min; Incubate the assay plates at room temperature in the dark to allow for SAH to be converted to ADP.
8; Reagent; 5 uL; Dispense 5 uL of 1x MTase-Glo Detection Solution (R) to allow for ADP to be converted to ATP which was then detected with a luciferase reaction.
9; Centrifuge; 15 sec; Centrifuge the assay plate for 15 seconds at 1000 RPM.
10; Incubation; 30 min; Assay plates were incubation at room temperature in the dark.
11; Detection; Luminescence; Plates were read on ViewLux detector (PerkinElmer). Data were normalized to no-enzyme (0% activity) and no-inhibitor (DMSO; 100%) controls, and the resulting percent inhibition data were fitted to a 4-parameter Hill equation using GraphPad Prism.
Potency means the concentration at half of the fitted maximal effect.

N-terminal Xaa-Pro-Lys N-methyltransferase 1 (Homo sapiens), sequence (Q9BV86 whole entry, looked up): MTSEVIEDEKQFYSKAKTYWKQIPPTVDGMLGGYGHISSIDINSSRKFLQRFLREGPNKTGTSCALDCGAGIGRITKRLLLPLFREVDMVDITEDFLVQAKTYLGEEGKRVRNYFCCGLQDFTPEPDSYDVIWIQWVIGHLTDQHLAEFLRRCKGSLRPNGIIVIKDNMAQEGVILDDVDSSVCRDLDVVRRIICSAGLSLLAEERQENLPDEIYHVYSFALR

Row | Compound | activity change, negative = inhibition | Potency
1 | NC(=O)C1CCN(c2ncc(-c3ccc(Cl)cc3)s2)CC1 | 4.39% | –
2 | O=C(Nc1ccc(-c2ccc(Cl)c(Cl)c2)cc1)C1=C(O)c2ccccc2S(=O)(=O)N1 | -13.1% [at 57.5 µM] | –
3 | C=CC(=O)Nc1ccc2ncnc(Nc3ccc(OCc4cccc(F)c4)c(Cl)c3)c2c1 | -22% [at 57.5 µM] | –
4 | O=C(Nc1nc(-c2ccccc2)cs1)c1ccccc1-n1cnnn1 | -8.17% | –
5 | O=C(Nc1ccc(S(=O)(=O)Nc2nccs2)cc1)C1CC(OCc2ccccc2)C1 (stereo not drawn) | 3.69% | –
6 | CC(C)=CCC[C@](C)(O[C@@H]1O[C@H](CO[C@@H]2O[C@H](CO)[C@@H](O)[C@H](O)[C@H]2O)[C@@H](O)[C@H](O)[C@H]1O)[C@H]1CC[C@]2(C)[C@@H]1[C@H](O)C[C@@H]1[C@@]3(C)CC[C@H](O[C@@H]4O[C@H](CO)[C@@H](O)[C@H](O)[C@H]4O[C@@H]4O[C@H](CO)[C@@H](O)[C@H](O)[C@H]4O)C(C)(C)[C@@H]3CC[C@]12C | -4.41% [at 57.5 µM] | –
7 | COc1ccc(C2Nc3ccccc3C(=O)N2Cc2cccc(OC)c2OC)cc1COc1c(C)cc(NC(C)=O)cc1C (stereo not drawn) | -0.852% | –
8 | O=C(Nc1ccc(Cl)c(Cl)c1)Nc1nnc(N2CCNCC2)s1 | – | 50.1 µM (active)
9 | CC(C)(C)OC(=O)N1CCN(c2ccc(NCc3ccc4c(-c5ccc(F)cc5)cc(=O)oc4c3)cc2)CC1 | -18.2% | –
10 | CCOc1cc(C(C)(C)C)ccc1C1=N[C@@](C)(c2ccc(Cl)cc2)[C@@](C)(c2ccc(Cl)cc2)N1C(=O)N1CCN(CC(=O)N2CCOCC2)CC1 | 23.9% [at 57.5 µM] | –
11 | Cc1cc(N[S+](=O)([O-])c2ccc(NC(=O)Cc3ccc(F)c(C(F)(F)F)c3)cc2)no1 | 11.7% | –
12 | Cc1cc(-c2nnc3n2CCCCC3)c(C)n1-c1ccc(C(F)(F)F)cc1 | 8.06% | –
13 | N#CN1CCC(NS(=O)(=O)c2cccc(F)c2)C1 (stereo not drawn) | 0.651% [at 57.5 µM] | –
14 | COC(=O)c1ccc(NC(=O)CSc2n[nH]c(-c3ccccc3)n2)cc1 | 7.74% | –
15 | COc1cc(F)c(S(=O)(=O)N2CCCN(S(=O)(=O)c3ccc(N)cc3)CC2)c(F)c1 | -9.22% [at 57.5 µM] | –
16 | O=C(CSc1ncc(CO)n1Cc1ccc(Cl)cc1)NCc1ccc(F)cc1 | -15.8% | –
17 | COc1ccc(Cn2ccn(Cc3cccc(OC)c3)c(=O)c2=O)cc1 | -0.407% | –
18 | CCOc1ccccc1NC(=O)CN1CCN(S(=O)(=O)c2ccc(Br)cc2)CC1 | -13.4% | –
19 | COc1cc2nc(Nc3ccccc3)nc(NC3CC3)c2cc1OC | – | 50.1 µM (active)
20 | O=C(C[C@H]1CC[C@@H](C(=O)Nc2ccc(S(=O)(=O)Nc3nccs3)cc2)C1)c1ccccc1 | -12.4% | –
21 | O=C(CNC(=O)c1ccccc1)OC(C(=O)Nc1cc([N+](=O)[O-])ccc1F)c1ccccc1 (stereo not drawn) | 9.09% | –
22 | Cc1cc(Nc2cccc(C(F)(F)F)c2)nc2ccc(NC(=O)c3ccc(=O)[nH]c3)cc12 | 0.753% | –
23 | COC(=O)c1ccccc1NC(=O)c1ccc(C#N)cc1 | -1.32% | –
24 | CN(C)[S+](=O)([O-])c1ccc(-c2ccc(=O)n(CC(=O)NCCc3ccccc3)n2)cc1 | 4.09% | –
25 | Cc1cccc2nc(-c3ccc(Cl)s3)c(Nc3ccc4c(c3)OCCO4)n12 | – | 1.78 µM (active)
26 | CCN(CCCNC(=O)c1cc2c(=O)n(CC)c3ccccc3c2s1)Cc1ccccc1 | – | 79.4 µM (active)
27 | N#Cc1nc(Nc2cccc(Cl)c2)nc(NC2CCCC2)n1 | -4.66% | –
28 | Cc1ccc(N2CCN(C(=S)Nc3cc(C)ccn3)CC2)cc1 | – | 79.4 µM (active)
